# Source: PubChem BioAssay (EPA / NIEHS)
# Where “and” joins values, the source holds several entries; their conditions need not be identical. Identical values can stand only once. Where a structure was tested more than once in an assay, its records may differ in their call. Calls of active or inactive are those of the source. How the source made its calls: active means hit-call score of the fitted dose curve at least 0.9, where 1 is the maximum; inactive means score below 0.9.
# Read-out: ABC Transporter (ABCB11), ABCB11 (gene 8647)
# Experiment: LTEA_HepaRG_ABCB11: Life Technologies and Expression Analysis (LTEA) Assay for ABC Transporter (ABCB11) using HepaRG (AID 2283463)
# Conditions: mRNA level, 48 h; actives raise or lower the signal
# Method: LTEA_HepaRG is a cell based, multiplexed-readout assay that uses HepaRG, a human liver cell line, with measurements taken at 48 hours after chemical dosing on a 96-well plate.LTEA_HepaRG_ABCB11 is one of 102 assay component(s) measured in the LTEA HepaRG cell culture assay. It is a marker of Steatosis/NR mediated transport.Data from the assay component LTEA_HepaRG_ABCB11 was analyzed into 1 endpoint. This assay endpoint, LTEA_HepaRG_ABCB11, was analyzed with bidirectional fitting relative to DMSO as the negative control and baseline of activity. Using a type of inducible reporter, measures of mRNA induction for gain or loss-of-signal activity can be used to understand regulation of transcription factor activity. To generalize the intended target to other relatable targets, this assay endpoint is annotated to the transporter intended target family, where the subfamily is ABC transporter.
# A total of 1060 chemcials from the ToxCast library were tested in eight-point concentration-response experiments. Cell culture and cytotoxicity assays were conducted at Thermo Fisher Scientific's Custom Services facility (Madison, WI). A single lot of human HepaRG cells (Thermo Fisher Scientific, Frederick, MD) was used for the cell culture experiments. 96-well format collagen type I coated plates of human HepaRG cells were prepared using established methods. Briefly, cryopreserved HepaRG cells were thawed, plated at a density of approximately 100,000 cells/well in HepaRG Thaw, Plate, and General Purpose media (HPRG770, Thermo Fisher Scientific), and incubated for 48 hours. 0.5% DMSO was selected as vehicle control to balance the requisite need of DMSO in HepaRG cultures to maintain differentiation (for example, baseline metabolism, proportions of hepatocytes vs. cholangiocytes), while enabling further hepatic receptor pathway activation (for example, PXR and CAR) in response to chemical exposure. 48 hours after plating, the culture medium was replaced with HepaRG Serum-Free Incudtion Media. Cells were exposed to each test chemical in duplicate and maintained in CO2 incubators for another 48 hours. Chemical plates were thawed to room temperature and 200x concentrations of treatment groups were prepared. 8-point conentration-reponse curves were made with the highest exposure at 100 uM, followed by half-log dilutions, all in 0.5% DMSO. Each test plate contained variouse controls, induction positive controls (1mM phenobarbital), cytotoxicity positive controls ([…] aflatoxin B1), vehicle controls (0.5% DMSO), and total lysis controls (0.5% DMSO). Cell morphology images were taken using an Essen IncuCyte FLR automated microscope, with six 96-well plates imaged in about 24 minutes. Images were captured and exported and JPEG files. Spent culture media was transfered to black-well plates for the LDH assay, and remaining media was sorted at -80 C for later use. Cells were treated with RLT buffer and frozen until shipped for gene expression analysis. Total RNA was isolated from the cell suspension in 75 uL of Buffer RLT (Qiagen, Germantown, MD 20874) by Quintiles/Expression Analysis (Durham, NC) using a custom isolation procedure. Total RNA from each plate well was transferred to a preamplification plate. Fluidigm's 96.96 Dynamic ArrayTM (Fluidigm, Amsterdam, the Netherlands) technology was used for gene expression analyses by quantitative reverse transcription polymerase chain reaction (qRT-PCR, performed by Quintiles/Expression Analysis, Durham, NC)89. Standard TaqManTM Assays (Applied Biosystems/ThermoFisher Scientific, Foster City, CA) were used to assess the expression of 93 genes selected based on their selectivity and sensitivity to important hepatic receptors known to be modulated by environmental chemicals; importance in human hepatocyte functionality; and hepatotoxicity. […]
Structure (SMILES),outcome,AC50
COP(=O)(OC)OC=C(Cl)Cl,inactive,
COc1nn(CSP(=S)(OC)OC)c(=O)s1,inactive,
CN1CSC(=S)N(C)C1,inactive,
ClC1C(Cl)C(Cl)C(Cl)C(Cl)C1Cl (stereo not given),inactive,
CNC(=O)/C=C(\C)OP(=O)(OC)OC,inactive,
N#Cc1c(Cl)c(Cl)c(Cl)c(C#N)c1Cl,,47.1 µM (active)
C[C@H]1[C@H](c2ccc(Cl)cc2)SC(=O)N1C(=O)NC1CCCCC1,,76.5 µM (active)
C#CCN1C(=O)COc2cc(F)c(N3C(=O)C4=C(CCCC4)C3=O)cc21,,50 µM (active)
COP(=S)(OC)Oc1ccc(SC)c(C)c1,inactive,
CCCN(CCC)c1c([N+](=O)[O-])cc(C(F)(F)F)cc1[N+](=O)[O-],inactive,
CCc1ccc(C(=O)NN(C(=O)c2cc(C)cc(C)c2)C(C)(C)C)cc1,inactive,
Oc1cc(Cl)ccc1Oc1ccc(Cl)cc1Cl,inactive,73.3 µM (active) and 75.5 µM (active)
Clc1ccccc1-c1nnc(-c2ccccc2Cl)nn1,inactive,
CC(C)(C)C(O)C(Oc1ccc(Cl)cc1)n1cncn1 (stereo not given),inactive,9.92 µM (active)
N#CN,inactive,
O=C1c2ccccc2C(=O)N1SC(Cl)(Cl)Cl,inactive,
O=S(=O)(O)C(F)(F)C(F)(F)C(F)(F)C(F)(F)C(F)(F)C(F)(F)C(F)(F)C(F)(F)F,inactive,90.7 µM (active) and 85.1 µM (active) and 86.6 µM (active)
CCOCN(C(=O)CCl)c1c(C)cccc1CC,,82.5 µM (active)
CC1(C)C(C=C(Cl)Cl)C1C(=O)OC(C#N)c1ccc(F)c(Oc2ccccc2)c1 (stereo not given),inactive,

Structure (SMILES),outcome,AC50
COP(=S)(OC)Oc1ccc([N+](=O)[O-])cc1,inactive,
O=[N+]([O-])/N=C1\NCCN1Cc1ccc(Cl)nc1,,26.6 µM (active)
O=S1OCC2C(CO1)C1(Cl)C(Cl)=C(Cl)C2(Cl)C1(Cl)Cl (stereo not given),,50 µM (active)
CCC(C)Nc1c([N+](=O)[O-])cc(C(C)(C)C)cc1[N+](=O)[O-] (stereo not given),inactive,
O=C(O)COc1ccc(Cl)cc1Cl,,31.2 µM (active)
CC1(c2ccc(Oc3ccccc3)cc2)OC(=O)N(Nc2ccccc2)C1=O (stereo not given),,8.3 µM (active)
Oc1ccc(Cl)cc1Cc1ccccc1,,93.7 µM (active) and 67 µM (active) and 80 µM (active)
O=[N+]([O-])c1c(Cl)c(Cl)c(Cl)c(Cl)c1Cl,inactive,
CC(C)N(C(=O)COc1nnc(C(F)(F)F)s1)c1ccc(F)cc1,,50 µM (active)
CNC(=O)CSP(=S)(OC)OC,inactive,
O=C(O)CCCOc1ccc(Cl)cc1Cl,inactive,
CNC(=O)Oc1ccccc1OC(C)C,inactive,
CCN(CC)C(=O)SCc1ccc(Cl)cc1,inactive,
OCCOc1ccccc1,inactive,
Cc1[nH]c(=O)n(C(C)(C)C)c(=O)c1Cl,inactive,
O=C(NC(=O)c1c(F)cccc1F)Nc1ccc(OC(F)(F)C(F)OC(F)(F)F)c(Cl)c1 (stereo not given),inactive,
CC(C)OC(=O)Nc1cccc(Cl)c1,inactive,
CC[C@H](C)[C@H]1O[C@]2(C=C[C@@H]1C)C[C@@H]1C[C@@H](C/C=C(\C)[C@@H](O[C@H]3C[C@H](OC)[C@@H](O[C@H]4C[C@H](OC)[C@@H](O)[C@H](C)O4)[C@H](C)O3)[C@@H](C)/C=C/C=C3\CO[C@@H]4[C@H](O)C(C)=C[C@@H](C(=O)O1)[C@]34O)O2 (tested in a mixture with another compound),,15.8 µM (active)
